According to PubChem BioAssay AID1159580 (chemical genetic matrix, 2015):
The campaign covered roughly 5,500 compounds. About 2,000 (36%) were called active. Roughly 18% stayed inconclusive and do not appear here. Rule as the data show it: active = normalized growth mostly below about 0.91 (no sharp cut-off); inconclusive = no clear call, values can overlap the other calls; inactive = mostly above about 0.92. This is one part of the list.

Experiment: chemical genetic growth profiling, strain panel (AID 1159580);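 also: tested at 20 µM; growth read once vehicle control cultures reached saturation at 30 °C; 1 = growth at the plate median or of vehicle wells; lower values mean less growth of the strain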
Details: growth OD

Measured: normalized growth

COc1ccccc1-c1cc(=O)c2c(OC)cccc2o1
inactive: S. cerevisiae deletion strains, locus YBR021W, strain FUR4, stronger effect = lower value 0.99 | S. cerevisiae deletion strains, locus YBR229C, strain ROT2, stronger effect = lower value 0.973 | S. cerevisiae deletion strains, locus YCL029C, strain bik1, stronger effect = lower value 1 | S. cerevisiae deletion strains, locus YDL035C, strain GPR1, stronger effect = lower value 0.953 | S. cerevisiae deletion strains, locus YDL074C, strain BRE1, stronger effect = lower value 0.923 | S. cerevisiae deletion strains, locus YDL101C, strain DUN1, stronger effect = lower value 0.966 | S. cerevisiae deletion strains, locus YDL185W, strain tfp1, stronger effect = lower value 0.987 | S. cerevisiae deletion strains, locus YDR101C, strain arx1, stronger effect = lower value 0.987 | S. cerevisiae deletion strains, locus YDR162C, strain NBP2, stronger effect = lower value 0.95 | S. cerevisiae deletion strains, locus YDR318W, strain mcm21, stronger effect = lower value 0.935 | S. cerevisiae deletion strains, locus YDR388W, stronger effect = lower value 0.985 | S. cerevisiae deletion strains, locus YDR502C, strain sam2, stronger effect = lower value 0.944 | S. cerevisiae deletion strains, locus YEL061C, strain CIN8, stronger effect = lower value 0.977 | S. cerevisiae deletion strains, locus YER110C, stronger effect = lower value 0.977 | S. cerevisiae deletion strains, locus YER155C, strain BEM2, stronger effect = lower value 1.01 | S. cerevisiae deletion strains, locus YER167W, strain BCK2, stronger effect = lower value 0.996 | S. cerevisiae deletion strains, locus YGL078C, strain dbp3, stronger effect = lower value 0.983 | S. cerevisiae deletion strains, locus YGL086W, strain mad1, stronger effect = lower value 0.99 | S. cerevisiae deletion strains, locus YGL248W, strain PDE1, stronger effect = lower value 0.942 | S. cerevisiae deletion strains, locus YGR078C, strain PAC10, stronger effect = lower value 0.938 | S. cerevisiae deletion strains, locus YGR135W, strain pre9, stronger effect = lower value 0.915 | S. cerevisiae deletion strains, locus YGR252W, strain gcn5, stronger effect = lower value 0.776 | S. cerevisiae deletion strains, locus YHR030C, strain SLT2, stronger effect = lower value 0.991 | S. cerevisiae deletion strains, locus YHR079C, strain IRE1 (second series), stronger effect = lower value 0.979 | S. cerevisiae deletion strains, locus YHR094C, strain hxt1, stronger effect = lower value 0.996 | S. cerevisiae deletion strains, locus YHR129C, strain ARP1, stronger effect = lower value 0.967 | S. cerevisiae deletion strains, locus YHR200W, strain rpn10, stronger effect = lower value 0.98 | S. cerevisiae deletion strains, locus YIL066C, strain RNR3, stronger effect = lower value 0.961 | S. cerevisiae deletion strains, locus YIL073C, strain SPO22, stronger effect = lower value 0.931 | S. cerevisiae deletion strains, locus YIL125W, strain kgd1, stronger effect = lower value 1.01 | S. cerevisiae deletion strains, locus YIR030C, strain dcg1, stronger effect = lower value 0.969 | S. cerevisiae deletion strains, locus YJL134W, strain LCB3, stronger effect = lower value 0.988 | S. cerevisiae deletion strains, locus YJL168C, strain set2, stronger effect = lower value 0.971 | S. cerevisiae deletion strains, locus YJL187C, strain SWE1 (second series), stronger effect = lower value 0.954 | S. cerevisiae deletion strains, locus YJR043C, strain POL32, stronger effect = lower value 0.999 | S. cerevisiae deletion strains, locus YJR075W, strain HOC1, stronger effect = lower value 0.987 | S. cerevisiae deletion strains, locus YKL009W, strain mrt4, stronger effect = lower value 0.968 | S. cerevisiae deletion strains, locus YKL068W, stronger effect = lower value 0.993 | S. cerevisiae deletion strains, locus YKL085W, strain MDH1 (second series), stronger effect = lower value 0.982 | S. cerevisiae deletion strains, locus YKL085W, strain MDH1, stronger effect = lower value 0.982 | S. cerevisiae deletion strains, locus YKL190W, strain CNB1, stronger effect = lower value 0.972 | S. cerevisiae deletion strains, locus YKR001C, strain vps1, stronger effect = lower value 0.916 | S. cerevisiae deletion strains, locus YLR039C, strain RIC1, stronger effect = lower value 0.872 | S. cerevisiae deletion strains, locus YLR058C, strain SHM2, stronger effect = lower value 0.96 | S. cerevisiae deletion strains, locus YLR102C, strain apc9, stronger effect = lower value 0.988 | S. cerevisiae deletion strains, locus YLR262C, strain YPT6, stronger effect = lower value 0.815 | S. cerevisiae deletion strains, locus YLR268W, strain sec22, stronger effect = lower value 0.98 | S. cerevisiae deletion strains, locus YLR330W, strain CHS5, stronger effect = lower value 0.976 | S. cerevisiae deletion strains, locus YLR342W, strain FKS1 (second series), stronger effect = lower value 0.894 | S. cerevisiae deletion strains, locus YLR371W, strain rom2, stronger effect = lower value 0.979 | S. cerevisiae deletion strains, locus YML016C, strain PPZ1, stronger effect = lower value 0.983 | S. cerevisiae deletion strains, locus YML032C, strain rad52, stronger effect = lower value 0.951 | S. cerevisiae deletion strains, locus YML124C, strain tub3, stronger effect = lower value 0.983 | S. cerevisiae deletion strains, locus YMR078C, strain ctf18, stronger effect = lower value 0.969 | S. cerevisiae deletion strains, locus YMR223W, strain ubp8, stronger effect = lower value 0.916 | S. cerevisiae deletion strains, locus YMR263W, strain SAP30, stronger effect = lower value 0.958 | S. cerevisiae deletion strains, locus YMR307W, strain GAS1, stronger effect = lower value 0.72 | S. cerevisiae deletion strains, locus YNL067W, strain RPL9B, stronger effect = lower value 0.982 | S. cerevisiae deletion strains, locus YNL153C, strain GIM3, stronger effect = lower value 0.974 | S. cerevisiae deletion strains, locus YNL233W, strain BNI4, stronger effect = lower value 0.922 | S. cerevisiae deletion strains, locus YNL250W, strain rad50, stronger effect = lower value 0.999 | S. cerevisiae deletion strains, locus YNL271C, strain bni1, stronger effect = lower value 0.969 | S. cerevisiae deletion strains, locus YNL298W, strain CLA4, stronger effect = lower value 0.965 | S. cerevisiae deletion strains, locus YNL322C, strain KRE1, stronger effect = lower value 0.978 | S. cerevisiae deletion strains, locus YNR052C, strain pop2, stronger effect = lower value 0.958 | S. cerevisiae deletion strains, locus YOL006C, strain TOP1, stronger effect = lower value 0.762 | S. cerevisiae deletion strains, locus YOL012C, strain htz1 1.44 | S. cerevisiae deletion strains, locus YOL147C, strain pex11, stronger effect = lower value 0.975 | S. cerevisiae deletion strains, locus YOR061W, strain CKA2, stronger effect = lower value 0.972 | S. cerevisiae deletion strains, locus YOR069W, strain VPS5, stronger effect = lower value 0.982 | S. cerevisiae deletion strains, locus YOR136W, strain idh2, stronger effect = lower value 1 | S. cerevisiae deletion strains, locus YOR144C, strain elg1, stronger effect = lower value 0.996 | S. cerevisiae deletion strains, locus YOR316C, strain cot1, stronger effect = lower value 0.992 | S. cerevisiae deletion strains, locus YPL241C, strain CIN2, stronger effect = lower value 0.974 | S. cerevisiae deletion strains, locus YPR119W, strain clb2, stronger effect = lower value 0.982 | S. cerevisiae deletion strains, locus YPR141C, strain kar3, stronger effect = lower value 0.987 | S. cerevisiae deletion strains, locus YPR163C, strain tif3, stronger effect = lower value 0.964 | S. cerevisiae deletion strains, locus YPR167C, strain met16, stronger effect = lower value 0.969 | S. cerevisiae deletion strains, strain wtn01, stronger effect = lower value 1 | S. cerevisiae strains, strain wild type, stronger effect = lower value 0.975
active: S. cerevisiae deletion strains, locus YDL192W, strain arf1, stronger effect = lower value 0.892 | S. cerevisiae deletion strains, locus YJL095W, strain BCK1, stronger effect = lower value 0.773 | S. cerevisiae deletion strains, locus YLR418C, strain cdc73, stronger effect = lower value 0.77 | S. cerevisiae deletion strains, locus YNL307C, strain MCK1, stronger effect = lower value 0.88 | S. cerevisiae deletion strains, locus YOR184W, strain ser1, stronger effect = lower value 0.837
